Measurements as given in the supplement of paper PMC12819154, “High-throughput peptide-centric local stability assay extends protein–ligand identification to membrane proteins, tissues and bacteria” (Nature Structural & Molecular Biology, 2025).

Compound: Nc1ncnc2c1ncn2[C@@H]1O[C@H](COP(=O)(O)OP(=O)(O)OP(=O)(O)O)[C@@H](O)[C@H]1O [adenosine 5'-triphosphate]
Test: log2 fold change of tryptic peptide abundance, ligand vs vehicle (limited proteolysis) (log2 ratio); higher = more trypsin-susceptible (destabilized)
Conditions: ligand concentration: 5 mM; sample: E. coli desalted lysate; replicate design: treated before aliquoting
Description: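 HT-PELSA: desalted E. coli K-12 BW25113 lysate (with 12 mM MgCl2) incubated with 5 mM ATP (pH 7) or water for 30 min at 25 C, then a 4 min trypsin pulse at 22 C. Peptides were quantified by DIA-MS (4 replicates). Value is the peptide log2 fold change (treated/control); negative = stabilized. Scale: negative = ligand-stabilized region.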
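Note: lysate desalted by size exclusion to strip endogenous ATP, peptide intensities built from DIA-NN precursor signals, and peptides missing any value discarded before comparison.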

Target	log2 fold change
UniProt P76043 (peptide sequence: ACSEPNPDYPR, peptide start residue: 284)	-1.41
UniProt P46889 (peptide sequence: FRDNPSPLTVVLGK, peptide start residue: 957)	-1.51
UniProt P06987 (peptide sequence: VGDLSTEMIEHFFR, peptide start residue: 290)	-1.32
UniProt P39829 (peptide sequence: SANPSPGNKK, peptide start residue: 364)	-0.412
UniProt P33368 (peptide sequence: IINITSVHEHTPLPDASAYTAAK, peptide start residue: 135)	0.894
UniProt P15038 (peptide sequence: LHTEDITAR, peptide start residue: 265)	-2.37
UniProt P29131 (peptide sequence: MAGHTNCIR, peptide start residue: 306)	-0.526
UniProt P20083 (peptide sequence: VQDLQVVGTCGKR, peptide start residue: 147)	-1.89
UniProt P45395 (peptide sequence: LHVPLICITGRPESSMAR, peptide start residue: 122)	1.09
UniProt P10121 (peptide sequence: KRGFFSWLGFGQK, peptide start residue: 6)	0.814
UniProt P37692 (peptide sequence: AYVLPNSFK, peptide start residue: 84)	-1.08
UniProt P77376 (peptide sequence: VGLIGYGYASK, peptide start residue: 7)	-1.01
UniProt P08956 (peptide sequence: ITGDADKDAR, peptide start residue: 763)	-3.68
UniProt P02358 (peptide sequence: TKHAVTEASPMVK, peptide start residue: 92)	0.374
UniProt P0AFZ1 (peptide sequence: NELEDLLEK, peptide start residue: 6)	0.67
UniProt P36683 (peptide sequence: EALGLPHSDVFR, peptide start residue: 359)	0.334
UniProt P17169 (peptide sequence: LKSNIEEVR, peptide start residue: 530)	-0.459
UniProt P31660 (peptide sequence: SGNDLHYR, peptide start residue: 38)	1.29
UniProt P46837 (peptide sequence: AEDEAINVFAR, peptide start residue: 303)	0.79
UniProt P0AFI5 (peptide sequence: YTHFADASR, peptide start residue: 264)	-0.35
UniProt P39160 (peptide sequence: TWQIAMDGSQKLPQR, peptide start residue: 366)	-0.725
UniProt P28904 (peptide sequence: LDVVNLISKDPR, peptide start residue: 199)	-0.478
UniProt P76027 (peptide sequence: GCPFQPR, peptide start residue: 298)	1.56
UniProt P77775 (peptide sequence: TGVVLAPDGGILGK, peptide start residue: 163)	-0.725
MurD (peptide sequence: YLNGDNVR, peptide start residue: 359) (UniProt P14900)	-1.33
UniProt P13009 (peptide sequence: DQVEDYAR, peptide start residue: 1198)	-1.27
UniProt P33650 (peptide sequence: AYAGEASQHLDAALAR, peptide start residue: 217)	0.832
UniProt P14175 (peptide sequence: YIEQGLSK, peptide start residue: 24)	1.4
